Among the data in the OligoGym collection are sensor-assay potency score (higher = more potent) values, retold here.

Among the targets are RORB; RPF2; RPL19; ROPN1; RPS6KA5; RTTN; RYR2; SASH1; SCGB1D4; SEZ6L; SH3YL1; SLC20A1; SLC22A7; SLC25A25; SLC50A1; SLC7A11; SLCO4C1; SMYD3; SNRNP200; SNN; SNCG; SNRNP70.
What all share (test): pooled miR-30 sensor sort-seq; sequence = guide strand
Holding throughout (details): shRNA
Note: reference of the scale not given here.

Turning to TTGATCATTTTGACAGAGCTCC, the sensor-assay potency score (higher = more potent) in the assay with RORB stood at 0.0925.
For the sequence ATAATCTTCTGTTACATCGAAA, the sensor-assay potency score (higher = more potent) with RPF2 was -0.564.
The same measure, in the same setting: under TTCAACAGCAACTTATAGCTTC stands 0.301.
For the sequence TACAGGCTGTGATACATGTGGC, the sensor-assay potency score (higher = more potent) in the assay with RPL19 is -1.14.
TGAAGTACAATCATCTCTGTAT gave a sensor-assay potency score (higher = more potent) in the assay with ROPN1 of 0.335.
ATTGGGGTCTAACCAGACCTTC yielded a sensor-assay potency score (higher = more potent) in the assay with RPL19 of -1.59.
TATGGTCACATGATAAGACCTC returned a sensor-assay potency score (higher = more potent) in the assay with ROPN1 of -0.256.
For TTCCATGTAGTTTAGCATCCTG, the sensor-assay potency score (higher = more potent) with ROPN1 is -0.0226.
On to TTTTTGAACACATTCCCCTTCA, for which the sensor-assay potency score (higher = more potent) with RPL19 was -0.0211.
Regarding TCTTTTTATATAGTACACCGTA, the sensor-assay potency score (higher = more potent) with RPF2 was -0.652.
As to TTAAACAGTTTCTCTGCCTTGG, the sensor-assay potency score (higher = more potent) with RORB is 0.233.
Sequence TTTCAGTGCATACACATCTTTA displayed a sensor-assay potency score (higher = more potent) with RPF2 of -0.778.
In the assay with ROPN1, TCACTGTGATTATACCATCAGG returned a sensor-assay potency score (higher = more potent) of -1.52.
In the case of TTACCTATGCCCATGTGCCTGC, in the assay with RPL19, the sensor-assay potency score (higher = more potent) was -0.132.
In the assay with RORB, TTCCAGTCATGTCAAGTCCTGA gave a sensor-assay potency score (higher = more potent) of -0.578.
On the same count and under the same terms, under TTGCTTAAATACCTGCAGCTTC stands -0.375.
For ATACATGTGGCGATCGATCTTC, in the assay with RPL19, the sensor-assay potency score (higher = more potent) came to 0.46.
TTGTAGTTTGCTTAGGTCTTGC: the sensor-assay potency score (higher = more potent) with RPF2 was -0.359.
TTGTTCTGCTGGCTCCTCCTAA displayed a sensor-assay potency score (higher = more potent) with RORB of -0.741.
TTATATAGTACACCGTATGGTT: the sensor-assay potency score (higher = more potent) with RPF2 was -0.793.
Same read-out and setting: in the case of TTAAGTACTTTTGTCACTGTTG it was -0.124; in that of TAGTCTTCTATAATCTTCTGTT, -0.606.
On to TTGATGATCTCCTCCTTCTTGG, for which the sensor-assay potency score (higher = more potent) with RPL19 worked out at 0.222.
TTAGTCTTCTATAATCTTCTGT: the sensor-assay potency score (higher = more potent) with RPF2 was 0.354.
TTCACATGTGATGACTCCGTAG came in with a sensor-assay potency score (higher = more potent) with RORB of -1.17.
Same read-out and setting: in the case of TAGGGCAAGACACTTCTGCAGT it was -0.56.
In the assay with RPF2, TTTGCTTAGGTCTTGCTTCTGC gave a sensor-assay potency score (higher = more potent) of 0.678.
For the sequence TACAAGAAAATTGATTTTGGGT, the sensor-assay potency score (higher = more potent) with ROPN1 came out at 0.726.
The sequence TCACTTTTTAATATTCTCCTAG had a sensor-assay potency score (higher = more potent) in the assay with RPS6KA5 of -0.3.
In the assay with RTTN, TTCTTCACTATGACTACCCAAA showed a sensor-assay potency score (higher = more potent) of -0.98.
For the sequence TTCAAATCAAACATACACCGTC, the sensor-assay potency score (higher = more potent) in the assay with RTTN came to 0.646.
In the assay with RYR2, TTCATTATTATCCATCACCGAA had a sensor-assay potency score (higher = more potent) of -1.08.
The same measure, in the same setting: in the case of TATTCGAGACACATCTACCTTC it was 0.298.
As for TAATGTACAATAACTCTTGAGT, the sensor-assay potency score (higher = more potent) with SASH1 was -0.698.
TTAAAAGATATCTGATCGGTGC showed a sensor-assay potency score (higher = more potent) with SCGB1D4 of 0.0419.
In the assay with SEZ6L, TAGATGGTCAAGATGTCACTGT came in with a sensor-assay potency score (higher = more potent) of -0.115.
The same measure, in the same setting: in the case of TCGAGTGATCCACCTCTCCGGG it was -1.
In the assay with SH3YL1, TTTAGCAGAAGACTTCCTCTGC showed a sensor-assay potency score (higher = more potent) of 0.193.
As for TAGCTCTTTGTACAGGCCGGAA, in the assay with SLC20A1, the sensor-assay potency score (higher = more potent) was -1.38.
The same measure, in the same setting: under TTCTCGTTCAATTTTTCTCTTC stands -0.376.
In the case of TAATAGGAGAAGTTCACTCCGA, the sensor-assay potency score (higher = more potent) in the assay with SLC22A7 was determined as 0.0839.
Still for that read-out and setting: in the case of TAGGGTACAACTCTGAAGTGAA it was 0.4.
Sequence TTGAGCGTCTCGTAGACTGCAA displayed a sensor-assay potency score (higher = more potent) with SLC25A25 of 0.033.
For TCCACTGTGAACTCATCCGGGA, the sensor-assay potency score (higher = more potent) in the assay with SLC25A25 is -0.99.
Consider TTGGACACCATGATATAGGGAT, for which the sensor-assay potency score (higher = more potent) with SLC50A1 worked out at 0.348.
In the assay with SLC7A11, ATAATTATCAGAATTGCTGTGA came in with a sensor-assay potency score (higher = more potent) of 0.593.
Same read-out and setting: in the case of TTAATTAGCTGCATAACTCCAG it was 0.313.
With TAGACTAATATATTTGTTCAGT, the sensor-assay potency score (higher = more potent) with SLCO4C1 was -0.742.
Same read-out and setting: under TTGAATAATATTATCACAGAAT stands -0.992.
TAATATTTGACTCCAGATCATA registered a sensor-assay potency score (higher = more potent) with SMYD3 of -1.27.
Take TACTTGACCAGATTGTTCTTGT: in the assay with SNRNP200, the sensor-assay potency score (higher = more potent) worked out at 0.676.
On to TCAGCTTGGCCTTTCTCTCCAC, for which the sensor-assay potency score (higher = more potent) with SNN is -0.343.
TCTCTTTGGATGCCACACCCTC: the sensor-assay potency score (higher = more potent) with SNCG is -1.21.
Consider TTAAGCTCTGTCTCCACTTCTT, for which the sensor-assay potency score (higher = more potent) in the assay with SNRNP70 is -0.388.
As to TCCTCGTCCTCTGACTGGCTGA, the sensor-assay potency score (higher = more potent) in the assay with SNN is -1.43.
On to TTCACTAGCACATGGTATCTGG, for which, in the assay with SNRNP200, the sensor-assay potency score (higher = more potent) is -0.256.
In turn, TCCTCTTCTGGTACCACCGAGG gave a sensor-assay potency score (higher = more potent) in the assay with SNRNP70 of -1.82.
The sequence TTTCTCTCCACGCACGGTCCCT displayed a sensor-assay potency score (higher = more potent) with SNN of -1.1.
TTGAACTCAGAGGACAATGAGA returned a sensor-assay potency score (higher = more potent) in the assay with SNRNP200 of -0.903.
Take TTGGGAGTCATCAGCTTGGCCT: the sensor-assay potency score (higher = more potent) with SNN was -0.835.
